# From PubChem BioAssay (EPA / NIEHS)
# Values joined by “and” are separate entries in the source; they are usually repeats but may differ in a detail not shown here. Equal entries are not always repeated. Records with an inconclusive call do not appear. The source holds several records for some structures; these can differ, active in one and inactive in another. Active and inactive are the calls of the source. How the source made its calls, unless noted: active means hit-call score of the fitted dose curve at least 0.9, where 1 is the maximum; inconclusive means response in the unintended direction; inactive means score below 0.9.
# How the values were obtained:
# [1] = target: rat Oxytocin Receptor (OXT), Oxtr (gene 25342) (UniProt P70536); assay: NVS_GPCR_rOXT: NovaScreen (NVS) G Protein-Coupled Receptor Assay for rat Oxytocin Receptor (OXT) (AID 2283330)
# Outline: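 Radioligand displacement on rat uterine membranes, 1 h incubation, filter-based scintillation counting. Chemicals were screened in duplicate at 25 uM, and those passing threshold were retested in concentration-response up to 50 uM. Loss of binding was fitted versus DMSO.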
# [2] = target: human Peripheral-type Benzodiazepine Receptor (PBR), TSPO (gene 706) (UniProt P30536); assay: NVS_MP_hPBR: NovaScreen (NVS) Membrane Protein Assay for human Peripheral-type Benzodiazepine Receptor (PBR) (AID 2283331);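 further: hits reduce radioligand binding relative to DMSO baseline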
# Outline: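 Radioligand displacement on human colonic cell membranes, 1 h incubation; bound radioactivity by filtration and scintillation counting. Primary screen in duplicate at 25 uM single concentration, actives followed up in concentration series; loss of binding versus DMSO.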
# [3] = target: rat Peripheral-type Benzodiazepine Receptor (PBR), Tspo (gene 24230) (UniProt P16257); assay: NVS_MP_rPBR: NovaScreen (NVS) Membrane Protein Assay for rat Peripheral-type Benzodiazepine Receptor (PBR) (AID 2283335)
# Outline: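 Radioligand displacement, rat kidney membrane prep, 1 h exposure, filter-based scintillation read; DMSO baseline, loss-of-signal scored. Primary screen at 25 uM in duplicate, actives followed up in concentration series.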
# [4] = tested on: NCBI gene 100848466; assay: NVS_NR_bPR: NovaScreen (NVS) Nuclear Receptor Binding Assay for bovine Progextron Receptor (PR) (AID 2283343);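 on AC50: actives lower bound radioligand signal below DMSO meaning displacement of the label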
# Outline: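 Bovine uterine membrane preparation; radioligand displacement read by scintillation counting 18 h after dosing. Primary screen single concentration, 25 uM, in duplicate; actives followed up in concentration series. Signal loss versus DMSO baseline.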
# [5] = target: bovine Estrogen Receptor (ER), ESR1 (gene 407238) (UniProt P49884); assay: NVS_NR_bER: NovaScreen (NVS) Nuclear Receptor Binding Assay for bovine Estrogen Receptor (ER) (AID 2283345);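 further: actives lower the bound radioligand count which means they displace the ER ligand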
# Outline: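 Cell-free radioligand binding with receptor from bovine uterine membranes, read by scintillation counting 18 h after dosing. Loss of specific binding was scored against DMSO; primary screen at 25 uM in duplicate, actives then run as concentration series.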
# [6] = target: chimpanzee Androgen Receptor (AR), AR (gene 747460) (UniProt O97775); assay: NVS_NR_cAR: NovaScreen (NVS) Nuclear Receptor Binding Assay for chimpanzee Androgen Receptor (AR) (AID 2283346);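 further: radioligand displacement from AR measured by scintillation counting in a cell-free assay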
# Outline: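 Radioligand binding to chimpanzee AR expressed in Sf9/Sf21 cells, cell-free, measured 72 h after dosing by lysate-based scintillation counting. Loss of signal vs DMSO; initial duplicate screen at 25 uM, actives retested in concentration series.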
# [7] = target: rat Glutamate, NMDA Agonist Site (GluNMDA), Grin1 (gene 24408) (UniProt P35439); assay: NVS_LGIC_rGluNMDA_Agonist: NovaScreen (NVS) Ligand-Gated Ion Channel Assay for rat Glutamate, NMDA Agonist Site (GluNMDA) (AID 2283327)
# Outline: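 Rat forebrain membranes, radioligand binding in the agonist-site protocol; 1 h after dosing; filter-based scintillation counting. Single-concentration duplicate screen at 25 uM, then concentration-response up to 50 uM for actives; gain-of-signal vs DMSO.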
# [8] = target: human Constitutive Androstane Receptor (CAR), NR1I3 (gene 9970) (UniProt Q14994); assay: NVS_NR_hCAR_Antagonist: NovaScreen (NVS) Nuclear Receptor Binding Assay for human Constitutive Androstane Receptor Antagonism (CAR) (AID 2283344)
# Outline: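 Cell-free TR-FRET binding read 1 h after dosing, antagonist mode; loss of signal versus DMSO baseline. Primary screen in duplicate at a single 25 uM; actives retested in concentration series.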
# [9] = target: rat Glutamate, AMPA Site (AMPA), Gria1 (gene 50592) (UniProt P19490); assay: NVS_LGIC_rAMPA: NovaScreen (NVS) Ligand-Gated Ion Channel Assay for rat Glutamate, AMPA Site (AMPA) (AID 2283324)
# Outline: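 Rat forebrain membranes; radioligand binding read 1 h after dosing by filtration and scintillation counting. Duplicate single-point screen at 25 uM, then concentration-response to 50 uM for threshold hits (e.g. 30% inhibition); loss of signal vs DMSO.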
# [10] = target: rat Thyrotropin Releasing Hormone Receptor (TRH), Trhr (gene 25570) (UniProt Q01717); assay: NVS_GPCR_rTRH: NovaScreen (NVS) G Protein-Coupled Receptor Assay for rat Thyrotropin Releasing Hormone Receptor (TRH) (AID 2283329);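 further: hit means lower bound tracer signal versus DMSO baseline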
# Outline: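 Cell-free radioligand binding on rat forebrain membranes; bound tracer measured by filter-based scintillation counting 4 hours after dosing. Loss of signal versus DMSO baseline indicates displacement; primary screen at 25 uM in duplicate, actives then run in concentration series.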
# [11] = target: bovine Gamma-Aminobutyric Acid Type A Receptor Agonist (GABAR Agonist), GABRA1 (gene 780973) (UniProt P08219); assay: NVS_LGIC_bGABAR_Agonist: NovaScreen (NVS) Ligand-Gated Ion Channel Assay for bovine Gamma-Aminobutyric Acid Type A Receptor Agonist (GABAR Agonist) (AID 2283338)
# Outline: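 Radioligand binding to bovine cerebellar membranes in agonist format, read by filter-based scintillation counting after 1 h. Primary screen in duplicate at 25 uM, with actives followed in concentration series. Gain of signal versus DMSO.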
# [12] = tested on: guinea pig Histamine Receptor (H2), gene 100729734; assay: NVS_GPCR_gH2: NovaScreen (NVS) G Protein-Coupled Receptor Assay for guinea pig Histamine Receptor (H2) (AID 2283342)
# Outline: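 Radioligand displacement on guinea pig striatal membranes, 1 h after dosing, filter-based scintillation counting; loss of signal versus DMSO. Single-point screen at 25 uM in duplicate, then concentration-response up to 50 uM.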
# [13] = target: rat Gamma-Aminobutyric Acid Type A Receptor, Non-Selective (GABAR-NonSelective), Gabra1 (gene 29705) (UniProt P62813); assay: NVS_LGIC_rGABAR_NonSelective: NovaScreen (NVS) Ligand-Gated Ion Channel Assay for rat Gamma-Aminobutyric Acid Type A Receptor, Non-Selective (GABAR-NonSelective) (AID 2283326)
# Outline: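 Radioligand displacement on rat whole-brain extract, 1 h, filter scintillation readout; signal loss fitted versus DMSO. Primary screen in duplicate at 25 uM; hits (e.g. ≥30% inhibition) retested in concentration-response up to 50 uM.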
# [14] = target: Glutamate receptor ionotropic, kainate 1 (Rattus norvegicus) (UniProt P22756); assay: NVS_IC_rKAR: NovaScreen (NVS) Ion Channel Assay for rat Kainic Acid Receptors (KAR) (AID 2283334; active means hit-call score of the fitted dose curve at least 0.9, where 1 is the maximum; inactive means score below 0.9)
# Outline: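 Radioligand displacement binding using rat forebrain membranes, 1 h incubation, filter-based scintillation counting. Screened in duplicate at 25 uM, with actives retested in concentration-response up to 50 uM; fitted against DMSO.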
# [15] = NVS_IC_rCaBTZCHL: NovaScreen (NVS) Ion Channel Assay for Calcium Channel, Type L, Benzothiazepine Site (CaBTZCHL) (AID 2283337)
# Outline: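 Radioligand binding to the benzothiazepine site of L-type Ca channels in rat cortical membranes (cell-free), 1.5 h after dosing; filter-based scintillation counting. Loss of signal relative to DMSO baseline; primary single-concentration screen at 25 uM, actives then run in concentration series.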
# [16] = target: rat Glutamate, MK-801 Agonist Site (GluNMDA_MK801), Grin1 (gene 24408) (UniProt P35439); assay: NVS_LGIC_rGluNMDA_MK801_Agonist: NovaScreen (NVS) Ligand-Gated Ion Channel Assay for rat Glutamate, MK-801 Agonist Site (GluNMDA_MK801) (AID 2283340)
# Outline: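 Radioligand binding at MK-801 site in rat forebrain membranes, 1.5 h incubation, filter-based scintillation counting. Initially 25 uM in duplicate; actives then run in concentration-response up to 50 uM, fitted for gain of signal versus DMSO.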
# Chain of chimpanzee Androgen Receptor (AR), AR (gene 747460) (O97775 whole entry, looked up): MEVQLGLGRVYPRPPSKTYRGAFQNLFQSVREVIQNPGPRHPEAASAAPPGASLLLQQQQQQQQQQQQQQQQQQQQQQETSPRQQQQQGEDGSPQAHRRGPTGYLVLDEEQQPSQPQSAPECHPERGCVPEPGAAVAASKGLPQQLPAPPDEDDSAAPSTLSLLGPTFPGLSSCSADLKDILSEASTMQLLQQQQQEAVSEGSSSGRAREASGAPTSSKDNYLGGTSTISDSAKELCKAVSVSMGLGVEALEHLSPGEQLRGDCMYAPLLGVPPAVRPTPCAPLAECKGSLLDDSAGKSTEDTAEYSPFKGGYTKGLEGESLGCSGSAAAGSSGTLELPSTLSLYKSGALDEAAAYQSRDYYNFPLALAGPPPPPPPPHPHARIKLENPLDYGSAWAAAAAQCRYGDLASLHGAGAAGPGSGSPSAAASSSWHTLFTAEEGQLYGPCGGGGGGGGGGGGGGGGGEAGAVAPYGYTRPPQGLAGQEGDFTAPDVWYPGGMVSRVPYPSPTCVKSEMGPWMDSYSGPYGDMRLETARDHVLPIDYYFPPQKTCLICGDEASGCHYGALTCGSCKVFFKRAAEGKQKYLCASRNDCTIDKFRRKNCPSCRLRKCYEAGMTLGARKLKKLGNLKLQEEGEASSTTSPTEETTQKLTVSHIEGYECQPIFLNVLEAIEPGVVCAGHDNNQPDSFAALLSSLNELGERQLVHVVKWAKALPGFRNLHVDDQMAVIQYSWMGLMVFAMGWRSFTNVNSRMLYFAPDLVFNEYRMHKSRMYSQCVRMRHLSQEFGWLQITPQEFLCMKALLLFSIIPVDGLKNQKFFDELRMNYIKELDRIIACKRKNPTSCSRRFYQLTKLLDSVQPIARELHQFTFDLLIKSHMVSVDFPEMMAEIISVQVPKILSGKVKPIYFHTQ
# Chain of human Constitutive Androstane Receptor (CAR), NR1I3 (gene 9970) (Q14994 whole entry, looked up): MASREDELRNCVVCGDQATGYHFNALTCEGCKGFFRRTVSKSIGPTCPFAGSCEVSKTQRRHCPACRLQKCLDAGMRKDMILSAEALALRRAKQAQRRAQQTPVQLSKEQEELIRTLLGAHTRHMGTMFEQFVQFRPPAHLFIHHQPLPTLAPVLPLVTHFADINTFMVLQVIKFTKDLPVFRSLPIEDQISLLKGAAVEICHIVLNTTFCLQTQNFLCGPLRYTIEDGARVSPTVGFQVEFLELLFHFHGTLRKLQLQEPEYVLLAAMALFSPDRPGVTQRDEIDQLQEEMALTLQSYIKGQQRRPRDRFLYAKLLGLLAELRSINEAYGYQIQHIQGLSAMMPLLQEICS
# Chain of human Peripheral-type Benzodiazepine Receptor (PBR), TSPO (gene 706) (P30536 whole entry, looked up): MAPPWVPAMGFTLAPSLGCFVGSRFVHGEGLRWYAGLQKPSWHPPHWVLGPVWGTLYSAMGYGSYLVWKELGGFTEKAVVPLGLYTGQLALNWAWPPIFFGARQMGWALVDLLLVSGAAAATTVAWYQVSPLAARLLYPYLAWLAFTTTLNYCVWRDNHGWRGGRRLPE
# Chain of bovine Estrogen Receptor (ER), ESR1 (gene 407238) (P49884 whole entry, looked up): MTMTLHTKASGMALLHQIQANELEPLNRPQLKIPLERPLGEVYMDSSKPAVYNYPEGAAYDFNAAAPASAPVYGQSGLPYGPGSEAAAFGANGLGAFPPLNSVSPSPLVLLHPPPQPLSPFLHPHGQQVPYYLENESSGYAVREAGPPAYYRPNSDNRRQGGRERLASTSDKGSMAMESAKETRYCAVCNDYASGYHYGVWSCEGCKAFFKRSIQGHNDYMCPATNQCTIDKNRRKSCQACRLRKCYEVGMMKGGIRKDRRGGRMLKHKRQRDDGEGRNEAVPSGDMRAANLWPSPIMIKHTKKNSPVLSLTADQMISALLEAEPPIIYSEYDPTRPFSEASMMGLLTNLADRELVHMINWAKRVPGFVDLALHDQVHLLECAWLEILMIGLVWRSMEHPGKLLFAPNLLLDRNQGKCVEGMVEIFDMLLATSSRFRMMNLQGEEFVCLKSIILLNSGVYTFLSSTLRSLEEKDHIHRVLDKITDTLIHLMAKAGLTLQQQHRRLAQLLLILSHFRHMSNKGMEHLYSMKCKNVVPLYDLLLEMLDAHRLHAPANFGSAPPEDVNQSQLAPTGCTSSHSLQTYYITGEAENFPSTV
# Chain of rat Peripheral-type Benzodiazepine Receptor (PBR), Tspo (gene 24230) (P16257 whole entry, looked up): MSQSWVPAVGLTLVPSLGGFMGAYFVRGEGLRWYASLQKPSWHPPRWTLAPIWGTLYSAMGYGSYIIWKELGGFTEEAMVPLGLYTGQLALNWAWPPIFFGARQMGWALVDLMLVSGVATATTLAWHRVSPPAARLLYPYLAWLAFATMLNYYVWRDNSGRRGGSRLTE
# Chain of rat Thyrotropin Releasing Hormone Receptor (TRH), Trhr (gene 25570) (Q01717 whole entry, looked up): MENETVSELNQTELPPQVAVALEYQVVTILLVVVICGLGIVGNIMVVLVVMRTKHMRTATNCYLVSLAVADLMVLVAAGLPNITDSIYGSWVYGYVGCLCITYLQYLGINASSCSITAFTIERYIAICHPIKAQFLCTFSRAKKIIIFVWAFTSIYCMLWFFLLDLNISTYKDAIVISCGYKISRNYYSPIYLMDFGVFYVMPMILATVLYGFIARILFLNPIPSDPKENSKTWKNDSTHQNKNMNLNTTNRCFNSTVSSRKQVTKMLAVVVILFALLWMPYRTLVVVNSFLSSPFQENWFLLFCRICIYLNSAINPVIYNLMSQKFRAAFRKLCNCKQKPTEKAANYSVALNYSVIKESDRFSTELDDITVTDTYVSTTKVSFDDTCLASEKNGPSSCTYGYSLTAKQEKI
# Chain of rat Gamma-Aminobutyric Acid Type A Receptor, Non-Selective (GABAR-NonSelective), Gabra1 (gene 29705) (P62813 whole entry, looked up): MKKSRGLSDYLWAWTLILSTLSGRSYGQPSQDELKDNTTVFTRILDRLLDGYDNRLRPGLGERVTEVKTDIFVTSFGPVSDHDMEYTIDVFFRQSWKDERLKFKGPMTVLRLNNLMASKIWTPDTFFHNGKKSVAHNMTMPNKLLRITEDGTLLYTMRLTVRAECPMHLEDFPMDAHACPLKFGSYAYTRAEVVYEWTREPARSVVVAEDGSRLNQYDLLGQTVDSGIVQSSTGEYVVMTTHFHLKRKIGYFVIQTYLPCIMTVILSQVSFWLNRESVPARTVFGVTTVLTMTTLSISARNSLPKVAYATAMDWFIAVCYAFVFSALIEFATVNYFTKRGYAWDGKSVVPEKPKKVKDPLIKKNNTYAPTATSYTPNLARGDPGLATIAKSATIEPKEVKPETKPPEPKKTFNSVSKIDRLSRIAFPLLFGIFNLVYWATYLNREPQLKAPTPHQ
# Chain of bovine Gamma-Aminobutyric Acid Type A Receptor Agonist (GABAR Agonist), GABRA1 (gene 780973) (P08219 whole entry, looked up): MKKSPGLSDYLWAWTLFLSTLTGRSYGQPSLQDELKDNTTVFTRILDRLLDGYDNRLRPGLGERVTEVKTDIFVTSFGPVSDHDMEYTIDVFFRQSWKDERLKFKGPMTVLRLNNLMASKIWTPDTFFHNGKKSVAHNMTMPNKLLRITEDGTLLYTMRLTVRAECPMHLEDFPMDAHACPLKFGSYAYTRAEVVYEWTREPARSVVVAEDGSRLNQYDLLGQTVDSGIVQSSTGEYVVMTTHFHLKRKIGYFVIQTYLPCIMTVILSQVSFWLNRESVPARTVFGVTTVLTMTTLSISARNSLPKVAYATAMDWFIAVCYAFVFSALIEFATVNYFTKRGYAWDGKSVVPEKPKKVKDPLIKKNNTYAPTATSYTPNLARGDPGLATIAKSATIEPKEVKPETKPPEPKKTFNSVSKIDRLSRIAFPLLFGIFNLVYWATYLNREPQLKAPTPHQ
# Chain of Glutamate receptor ionotropic, kainate 1 (Rattus norvegicus) (P22756 whole entry, looked up): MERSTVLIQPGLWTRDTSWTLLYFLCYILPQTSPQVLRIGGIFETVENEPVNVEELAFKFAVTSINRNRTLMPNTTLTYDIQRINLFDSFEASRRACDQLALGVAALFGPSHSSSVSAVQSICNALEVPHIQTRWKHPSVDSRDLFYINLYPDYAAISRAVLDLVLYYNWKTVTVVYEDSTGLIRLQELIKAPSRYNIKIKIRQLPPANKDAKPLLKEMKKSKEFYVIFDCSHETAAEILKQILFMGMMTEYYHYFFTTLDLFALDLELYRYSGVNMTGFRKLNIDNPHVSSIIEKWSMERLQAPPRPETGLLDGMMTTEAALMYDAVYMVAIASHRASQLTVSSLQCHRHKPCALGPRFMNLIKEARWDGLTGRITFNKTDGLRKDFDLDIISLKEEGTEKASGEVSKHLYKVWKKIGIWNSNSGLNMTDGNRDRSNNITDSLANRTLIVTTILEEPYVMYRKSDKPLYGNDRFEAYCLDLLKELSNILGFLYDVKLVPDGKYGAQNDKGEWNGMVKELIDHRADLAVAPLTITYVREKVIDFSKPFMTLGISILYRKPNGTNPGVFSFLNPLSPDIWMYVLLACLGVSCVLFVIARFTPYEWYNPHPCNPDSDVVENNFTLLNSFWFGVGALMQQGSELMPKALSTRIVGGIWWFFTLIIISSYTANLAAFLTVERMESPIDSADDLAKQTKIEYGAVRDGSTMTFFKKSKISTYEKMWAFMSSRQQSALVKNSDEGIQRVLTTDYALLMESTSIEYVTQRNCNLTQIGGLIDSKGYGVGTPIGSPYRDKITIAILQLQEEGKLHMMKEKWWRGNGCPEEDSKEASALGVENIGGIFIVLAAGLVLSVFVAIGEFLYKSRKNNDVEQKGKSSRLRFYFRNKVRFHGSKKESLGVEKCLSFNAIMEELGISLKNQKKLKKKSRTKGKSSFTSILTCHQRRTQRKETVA
# Chain of rat Oxytocin Receptor (OXT), Oxtr (gene 25342) (P70536 whole entry, looked up): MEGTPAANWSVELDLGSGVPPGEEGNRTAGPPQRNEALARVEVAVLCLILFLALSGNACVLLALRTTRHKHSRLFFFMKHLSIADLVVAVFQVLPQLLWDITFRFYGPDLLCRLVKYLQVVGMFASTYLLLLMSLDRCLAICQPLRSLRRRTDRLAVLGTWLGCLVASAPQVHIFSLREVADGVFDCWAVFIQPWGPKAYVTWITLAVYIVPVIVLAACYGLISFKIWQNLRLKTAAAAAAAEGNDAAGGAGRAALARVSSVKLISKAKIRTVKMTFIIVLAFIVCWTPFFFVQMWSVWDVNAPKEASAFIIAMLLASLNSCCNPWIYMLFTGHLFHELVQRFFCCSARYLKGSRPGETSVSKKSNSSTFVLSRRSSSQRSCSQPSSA
structure (smiles),measurement,setting,value
C=CC1(C)OC(=O)N(c2cc(Cl)cc(Cl)c2)C1=O (centres undefined),outcome,[1],inactive
same,outcome,[2],inactive
same,AC50,[3],2.19 µM (active) and 1.01 µM (active) and 693 nM (active)
same,outcome,[3],inactive
same,outcome,[4],inactive
same,outcome,[5],inactive
same,outcome,[6],inactive
COc1nc(C)nc(NC(=O)NS(=O)(=O)c2ccccc2CCC(F)(F)F)n1,outcome,[7],inactive
same,outcome,[8],inactive
COc1ccc(C(c2ccc(OC)cc2)C(Cl)(Cl)Cl)cc1,outcome,[9],inactive
same,outcome,[2],inactive
same,outcome,[3],inactive
same,outcome,[4],inactive
same,outcome,[8],inactive
same,outcome,[5],inactive
Oc1ccccc1-c1ccccc1,outcome,[10],inactive
same,outcome,[2],inactive
same,outcome,[3],inactive
same,AC50,[4],31.3 µM (active)
same,AC50,[6],11.2 µM (active) and 25.5 µM (active)
CC1=C(C(=O)Nc2ccccc2)SCCO1,AC50,[2],20.5 µM (active)
same,AC50,[3],12.3 µM (active)
CCCCNC(=O)OCC#CI,AC50,[2],38.2 µM (active) and 41.3 µM (active)
same,AC50,[3],12.8 µM (active) and 10.7 µM (active)
same,outcome,[11],inactive
same,outcome,[12],inactive
same,outcome,[4],inactive
same,outcome,[5],inactive
N#Cc1cc(Br)c(O)c(Br)c1,outcome,[13],inactive
same,outcome,[8],inactive
same,outcome,[5],inactive
CCCCOC(=O)c1ccccc1C(=O)OCCCC,AC50,[2],22.1 µM (active) [middle of 5 runs]
same,AC50,[3],13.4 µM (active) and 15.5 µM (active)
same,outcome,[11],inactive
same,outcome,[4],inactive
same,outcome,[8],inactive
same,outcome,[5],inactive
same,outcome,[6],inactive
C=CCC1=C(C)[C@@H](OC(=O)[C@@H]2[C@@H](C=C(C)C)C2(C)C)CC1=O,outcome,[13],inactive
same,AC50,[2],25 µM (active)
same,AC50,[3],37.7 µM (active)
CC(C)Oc1cc(-n2nc(C(C)(C)C)oc2=O)c(Cl)cc1Cl,outcome,[10],inactive
COc1nc(C)nc(NC(=O)NS(=O)(=O)c2ccccc2Cl)n1,outcome,[5],inactive
CCNc1nc(Cl)nc(NCC)n1,AC50,[2],46.2 µM (active)
same,outcome,[3],inactive
same,outcome,[8],inactive
same,outcome,[5],inactive
CNC(=O)ON=CC(C)(C)SC,outcome,[2],inactive
same,outcome,[4],inactive
same,outcome,[8],inactive
CO/C=C(/C(=O)OC)c1ccccc1Oc1cc(Oc2ccccc2C#N)ncn1,outcome,[14],inactive
same,AC50,[3],3.17 µM (active) [middle of 4 runs]
same,AC50,[15],6.63 µM (active) and 15.4 µM (active)
same,outcome,[16],inactive
same,outcome,[4],inactive
same,outcome,[8],inactive
same,outcome,[5],inactive
CCOP(=S)(OCC)SCn1c(=O)oc2cc(Cl)ccc21,AC50,[2],2.65 µM (active)
same,AC50,[3],4.01 µM (active)
same,outcome,[12],inactive
same,AC50,[4],2.98 µM (active)
same,outcome,[8],inactive
CCON=C(CC)C1=C(O)CC(c2c(C)cc(C)cc2C)CC1=O (centres undefined),outcome,[2],inactive
same,outcome,[8],inactive
